Shown are actives, neighbours in structure and some others; about 11% of the full set was active somewhere.
KDM4E inh – qHTS Assay for Inhibitors of Human Jumonji Domain Containing 2E (JMJD2E). Lysine-specific demethylase 4E (Homo sapiens), B2RXH2. JMJD2E catalytic domain, FDH-coupled NADH fluorescence (FDH is formaldehyde dehydrogenase). Potency, µM (highest dose often 57.1 µM), inactives show top-dose activity change, negative = inhibition, actives largely listed as inhibitors. 230,000 tested, 1.6% active. AID 2147, 2009;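 further: potency means the concentration at half of the fitted maximal effect; 0% = wells with enzyme and -100% = buffer wells without enzyme; nearly all actives have a fitted effect of over 50% in size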
PNC inhibitor – High Content Assay for Compounds that inhibit the Assembly of the Perinucleolar Compartment. PC3M PTB-GFP, PNC prevalence imaging, 16 h; stronger effect = lower value. activity change (PNC), negative = inhibition, % at 10 µM. 140,000 tested, 3.1% active. AID 2417, 2010;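 active means readout at or below -70, meaning at least 70% loss of cells showing the perinucleolar compartment, a nuclear body marking cancer cells; inconclusive means readout between -30 and a set limit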;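 further: plate controls were DMSO wells for no effect and camptothecin positive control wells for full effect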
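Read-out is percentage of cells bearing a perinucleolar compartment, from automated 20x imaging of fixed, Hoechst-stained PC3M PTB-GFP cells. Cells were seeded 4 h, then exposed 16 h to compound (23 nl of library stock) in duplicate plates.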
ALDH1A1 inh – qHTS Assay for Inhibitors of Aldehyde Dehydrogenase 1 (ALDH1A1) | AID 1030, 2008 | Purified ALDH1A1, NADH fluorescence, propionaldehyde substrate | Aldehyde dehydrogenase 1A1 (Homo sapiens), P00352 | Potency, µM (series often up to 75.3 µM), for the others: at the highest dose activity, negative = inhibition, most hits filed as inhibitors | 220,000 tested, 7.3% active;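 further: potency means the concentration at half of the fitted maximal effect; plate controls were no enzyme wells and a reference inhibitor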
Target sequence (P00352 whole entry, looked up): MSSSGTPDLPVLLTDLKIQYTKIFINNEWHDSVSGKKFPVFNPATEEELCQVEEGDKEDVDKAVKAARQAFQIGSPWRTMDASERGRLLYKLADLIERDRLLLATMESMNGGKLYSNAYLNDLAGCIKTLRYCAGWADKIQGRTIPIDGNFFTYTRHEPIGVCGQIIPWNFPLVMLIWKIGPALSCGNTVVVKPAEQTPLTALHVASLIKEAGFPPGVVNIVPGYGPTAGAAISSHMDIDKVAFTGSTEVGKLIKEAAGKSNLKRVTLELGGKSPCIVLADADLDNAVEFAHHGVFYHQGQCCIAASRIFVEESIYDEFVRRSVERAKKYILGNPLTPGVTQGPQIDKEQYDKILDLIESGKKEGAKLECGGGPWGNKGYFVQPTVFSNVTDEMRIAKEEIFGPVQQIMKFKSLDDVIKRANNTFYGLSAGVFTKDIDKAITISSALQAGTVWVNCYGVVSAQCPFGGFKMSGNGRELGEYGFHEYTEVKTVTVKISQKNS
HPGD block – qHTS Assay for Inhibitors of HPGD (15-Hydroxyprostaglandin Dehydrogenase); 150,000 tested, 4.3% active; purified HPGD, NADH fluorescence kinetic, PGE2 substrate; 15-hydroxyprostaglandin dehydrogenase [NAD(+)] (Homo sapiens), P15428; Potency, µM, for inactives: top-dose activity change, negative = inhibition, most hits filed as inhibitors; further: potency means the concentration at half of the fitted maximal effect
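20 nM HPGD preincubated 15 min at room temperature with compound in 50 mM Tris-HCl pH 8, 0.01% Tween 20. Started with 1 mM NAD+ and 30 uM prostaglandin E2; NADH fluorescence (360/450 nm) read 5 times over 30-s intervals, last minus first.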
* hit, by the source's call; [ ] = dose if it differs, or a comment. Unless noted, the call rests on the fitted dose curve; in most records, active means well fitted inhibition curve with a large enough effect (not every such curve was filed as active); inconclusive means small, poorly fitted or top-dose-only effect, or another doubt; inactive means no such curve, though single readings can be large or run the other way. Unless noted, on the % scale 0 is the no-effect control and ±100 the full control effect.

Screening CCOCCn1c(SC)nc2c1c(=O)[nH]c(=O)n2C returned KDM4E inh 1%, PNC inhibitor 9, ALDH1A1 inh 14µM* and HPGD block 20µM*.
For COc1cc(-c2nc3cnccn3c2Nc2ccc3c(c2)OCCO3)ccc1O the results were KDM4E inh -14%, PNC inhibitor inconclusive, ALDH1A1 inh -15% and HPGD block 22µM*.
Screening CCOC(=O)C1CCN(C(=O)Nc2cc(Cl)cc(Cl)c2)CC1 returned KDM4E inh 9%.
`O=C(O[C@@H]1OC2COC(=O)c3cc(O)c(O)c(O)c3-c3c(cc(O)c(O)c3O)C(=O)O[C@@H]([C@H]1O)[C@@H]2O)c1cc(O)c(O)c(O)c1` gave KDM4E inh -2%, PNC inhibitor 48, ALDH1A1 inh -10% and HPGD block 1.8µM*.
O=C1CCc2nc3ccccc3c(=O)n2N1 was read as KDM4E inh -22%, PNC inhibitor 12, ALDH1A1 inh inconclusive and HPGD block -15%.
`COc1ccc(/C=N/Nc2nonc2N)c(OC)c1` gave KDM4E inh 2% and ALDH1A1 inh 8%.
Screening CC(=O)Nc1ccc(NC(=O)C(Cc2ccccc2)NC(=O)C2CCCCC2)cc1 (stereo not given) returned KDM4E inh 1%, PNC inhibitor -119*, ALDH1A1 inh -2% and HPGD block -2%.
`CN1CCc2nc(SCc3ccc(C(C)(C)C)cc3)c(C#N)cc2C1` gave KDM4E inh inconclusive, PNC inhibitor 93, ALDH1A1 inh 0% and HPGD block 28µM*.
`CC(C)c1onc(C(=O)NC2CCCCC2)c1[N+](=O)[O-]` gave KDM4E inh -3% and ALDH1A1 inh 5%.
For O=[N+]([O-])c1cc(C(F)(F)F)ccc1N1CCN(S(=O)(=O)c2ccc3c(c2)CCCC3)CC1 the results were KDM4E inh 4%, PNC inhibitor -23, ALDH1A1 inh 8% and HPGD block -2%.
For O=C1C(O)=C(O)C(=O)C(O)=C1O the results were KDM4E inh 13µM*, ALDH1A1 inh inconclusive and HPGD block -17%.
`CN(C)N=Nc1ccc(S(N)(=O)=O)cc1` gave KDM4E inh 5% and ALDH1A1 inh 9%.
`NC(=O)NCC(N)C(=O)O` (stereo not given) gave KDM4E inh -8%, ALDH1A1 inh 6% and HPGD block -8%.
`CC1(C)CC(O)C(C(O)c2cccc([N+](=O)[O-])c2)C(C)(C)N1` (stereo not given) gave KDM4E inh 5%, PNC inhibitor 4, ALDH1A1 inh 0% and HPGD block -9%.
For C=CCn1c(NCCO)nc2sc3c(c2c1=O)CCC3 the results were KDM4E inh -8%, PNC inhibitor -114*, ALDH1A1 inh -3% and HPGD block -7%.
Screening c1ccc(CO[C@H]2NCCN2Cc2ccccc2)cc1 returned ALDH1A1 inh 14%[13.5 µM] and HPGD block -8%.
Screening COc1ncc2nc(C)c(=O)n(Cc3cccs3)c2n1 returned ALDH1A1 inh -11% and HPGD block -14%.
Cc1ccc(-c2nn3c(C)nnc3c3ccccc23)cc1S(=O)(=O)NCCN1CCOCC1 was read as KDM4E inh inconclusive, PNC inhibitor 68, ALDH1A1 inh 24% and HPGD block -30%.
Screening Oc1ccc2ccccc2c1/C=N/Nc1ccccc1 returned KDM4E inh 7.9µM*, PNC inhibitor 62, ALDH1A1 inh 18µM* and HPGD block inconclusive.
`COc1ccc(/C=C(\C#N)C(=O)OCC(=O)NC2CC2)cc1` gave KDM4E inh -8% and ALDH1A1 inh 20µM*.
S=c1[nH]nc(-c2ccccn2)n1/N=C/c1ccco1 was read as KDM4E inh -8%.
COC(=O)Nc1nc(-c2cc(Cl)ccc2Cl)cs1 was read as KDM4E inh -5% and ALDH1A1 inh 7%.
Screening O=C1CSC(=S)N1N1C(=O)c2cccc([N+](=O)[O-])c2C1=O returned KDM4E inh -2% and ALDH1A1 inh 7.9µM*.
`CN1c2ccsc2/C(=N/Nc2ccc(F)cc2)CS1(=O)=O` gave KDM4E inh -7% and ALDH1A1 inh 1%.
For N#C/C(=C\c1cc(Cl)cc(Cl)c1O)C(=O)NC1CCCCC1 the results were KDM4E inh inconclusive, PNC inhibitor -12, ALDH1A1 inh 32µM* and HPGD block inconclusive.
`O=C(Nc1nc2c(F)cc(F)cc2s1)c1ccccn1` gave KDM4E inh -24% and ALDH1A1 inh 10µM*.
Screening COC(=O)c1ccc(NC(=O)CNc2ccccc2)cc1 returned KDM4E inh 4% and ALDH1A1 inh 22µM*.
CCc1ccc(C2=NN(CCC(=O)NCc3cccs3)C(=O)CC2)cc1 was read as KDM4E inh -4% and ALDH1A1 inh inconclusive.
Screening CC(=O)N1CCC[C@@]2(CCN(Cc3ccc(C#N)cc3)C2)C1 returned ALDH1A1 inh -13% and HPGD block -7%.
Cc1ccc2c(CC(=O)N3CCN(c4ccccc4)CC3)coc2c1 was read as KDM4E inh -2% and ALDH1A1 inh -15%.
`CCCc1cc2c(n1Cc1ccc(OC)cc1)C(C)C1CN(C(=O)c3ccccc3)C(C)(C(=O)OC)C21` (stereo not given) gave KDM4E inh -10%, ALDH1A1 inh inconclusive and HPGD block -12%.
`Cc1ccc(N2C(=O)[C@@H]3C(c4ccc(F)cc4)=NO[C@@H]3C2=O)cc1` gave KDM4E inh 0%, PNC inhibitor -95*, ALDH1A1 inh 7% and HPGD block -3%.
Screening O=C(COc1ccc([N+](=O)[O-])cc1)NNC(=S)NC(=O)c1ccc(Br)cc1 returned KDM4E inh -7% and ALDH1A1 inh 8.9µM*.
`CCN(CCN(C)C)C(=O)c1ccc2c(c1NCCO)C(=O)c1ccccc1C2=O` gave KDM4E inh inconclusive and ALDH1A1 inh 14µM*.
Screening CCC(Oc1ccccc1)C(=O)Nc1nc2c(s1)C(=O)CC(C)(C)C2 (stereo not given) returned KDM4E inh -23%, PNC inhibitor 39, ALDH1A1 inh 13µM* and HPGD block -14%.

Screening data deposited in PubChem BioAssay by National Center for Advancing Translational Sciences (NCATS).
